SKN-1 inh: blocks SKN-1 activity in C. elegans; C. elegans VP596 Pgst-4::GFP/RFP ratio, acrylamide-induced, 24 h; inhibition, % at 21.8 µM; 360,000 tested, 0.49% active;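 active = interference check ratio from 0.5 to 1.5 plus GFP to RFP signal ratio inhibition reaching or exceeding a fixed threshold, cut at about 30% in these data, passing the limit was not always enough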
MEKK2 WT-MEK5: raises or lowers MEK5 binding to wildtype human MEKK2 PB1 domain. bead flow cytometry, Alexa488-MEK5 binding to MEKK2 WT; actives lie on both sides. 290,000 tested, 1.1% active. binding response (% of control), % at 10 µM. Q9Y2U5. AID 1531; in the data active = binding response below about 67% or above about 130%
NRP1-CendR mod: NRP-1/CendR interaction modulation; O14786; FAM-RPARPAR peptide binding to NRP-1, fluorescence polarization; inhibition, % at 25 µM; 360,000 tested, 0.85% active; AID 602438;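 active = inhibition or corrected inhibition above about 18%, plus a signal ratio from 0.5 to 1.5, limit read from the data, passing the limit was not always enough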
MEKK2mut PB1 HTS: signal of MEK5 binding to mutant human MEKK2 PB1 domain; 290,000 tested, 0.35% active; bead flow cytometry, Alexa488-MEK5 binding to MEKK2 mutant; AID 1530; percent response, % at 10 µM; in the data active = percent response above about 24%, passing the limit was not always enough
MEKK3 PB1 HTS: modulators (inhibitors or enhancers) of MEK5 binding to human MEKK3 PB1 domain | 290,000 tested, 1.4% active | bead-based flow cytometry, Alexa488-MEK5 binding to MEKK3; actives lie on both sides; 0 = blocked by unlabeled MEK5, 100 = vehicle | AID 1529 | binding response (% of control), % at 10 µM | Q99759;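 active = binding response more than 3 SD above or below the average of its plate-row segment, actives on both sides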;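 also: Alexa488 bead fluorescence after subtracting the streptavidin-only scavenger bead signal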
Target sequence (Q99759 whole entry, looked up, the tested form may be a part): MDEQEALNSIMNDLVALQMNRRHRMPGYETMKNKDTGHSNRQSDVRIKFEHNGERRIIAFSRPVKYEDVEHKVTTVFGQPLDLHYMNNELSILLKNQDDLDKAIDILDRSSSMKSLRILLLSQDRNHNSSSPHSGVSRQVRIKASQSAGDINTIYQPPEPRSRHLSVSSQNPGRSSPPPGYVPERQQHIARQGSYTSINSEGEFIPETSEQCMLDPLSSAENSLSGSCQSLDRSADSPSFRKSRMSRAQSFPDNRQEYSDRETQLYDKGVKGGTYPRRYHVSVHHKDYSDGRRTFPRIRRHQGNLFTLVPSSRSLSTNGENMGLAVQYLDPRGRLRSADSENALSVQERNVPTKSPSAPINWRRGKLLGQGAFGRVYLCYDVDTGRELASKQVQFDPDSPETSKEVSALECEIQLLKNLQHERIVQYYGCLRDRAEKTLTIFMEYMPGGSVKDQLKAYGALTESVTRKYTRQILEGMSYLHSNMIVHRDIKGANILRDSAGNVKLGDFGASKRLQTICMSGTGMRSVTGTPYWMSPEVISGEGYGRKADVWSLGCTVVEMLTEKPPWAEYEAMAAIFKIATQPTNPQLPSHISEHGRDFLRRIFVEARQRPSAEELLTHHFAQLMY
Numbers stand for hits; n = inactive; x = not tested or not shown; + = active, no number; [ ] = remark or other dose. Most compounds without a hit are left out; they make up all but 3.2% or so of the library.

SMILES	SKN-1 inh	MEKK2 WT-MEK5	NRP1-CendR mod	MEKK2mut PB1 HTS	MEKK3 PB1 HTS
O=C1C=C(c2ccc(CO)cc2)C[C@@H](c2ccc(F)cc2)C1	n	x	n	x	x
Cc1c(CCOC(=O)C23CC4CC(CC(C4)C2)C3)sc[n+]1Cc1ccccc1	n	n	n	n	n
COc1ccc(CN(CCCN2CCOCC2)C(=O)Nc2cccc(Cl)c2)cc1OC	n	n	27	n	n
COC(=O)c1ccc(C2/C(=C(\O)c3cccc(OC)c3)C(=O)C(=O)N2CCCN(C)C)cc1 (stereo not drawn)	n	n	n	n	n
Cc1ccc(N2CCN(S(=O)(=O)N3CCCCC3)CC2)cc1C	n	n	31.0	n	n
CCN1CCN(CC(=O)Nc2cccc(C)c2C)C(=O)C1=O	n	n	21.2	n	n
CCOC(=O)C1(C)CCCN(C(=O)c2cccs2)C1 (stereo not drawn)	n	x	n	x	x
CCCNC(=O)C1(C)CCCN(Cc2cccs2)C1 (stereo not drawn)	n	x	n	x	x
Cc1c(C(=O)N2CCN(S(=O)(=O)c3ccccc3F)CC2)oc2c(Cl)cccc12	45	x	n	x	x
Cn1c(=O)c2[nH]c(SCCN3CCOCC3)nc2n(C)c1=S	n	x	n	x	x
CC(=O)NS(=O)(=O)c1ccc(NC(=O)C(C)NS(=O)(=O)/C=C/c2ccccc2)cc1 (stereo not drawn)	n	x	20	x	x
CCO/N=C/C1=C(O)C(C(=O)OC)C(C)(C)CC1=O (stereo not drawn)	n	n	n	n	n
CN(CC(=O)Nc1ccc(F)cc1)C(=O)c1ccc(OCc2cn3ccccc3n2)cc1	n	x	27	x	x
O=C(O)c1cccc(S(=O)(=O)N2CCN(C(c3ccccc3)c3ccccc3)CC2)c1	n	n	36	n	n
O=C(NCCC1=CCCCC1)C1CCN(S(=O)(=O)N2CCCC2)CC1	n	n	n	n	n
CCN(CC)S(=O)(=O)c1cccc(NC(=O)COC(=O)CCC(=O)c2cccs2)c1	n	n	n	n	n
C=CCOc1ccc(C2NC(=O)c3ccccc3O2)cc1OC (stereo not drawn)	n	x	n	x	x
COc1ccc(NC(=O)NC(C(F)(F)F)C(F)(F)F)cc1	43.1	n	n	n	n
c1ccc(Cn2c[n+](Cc3ccccc3)c3ccccc32)cc1	35	n	n	n	n
O=[N+]([O-])c1ccc(CN2CC(N3CCN(CC4CC4)CC3)CS2(=O)=O)cc1 (stereo not drawn)	n	x	n	x	x
COc1cc(C(=O)c2c(C)c(CCC#N)n3ccccc23)cc(OC)c1OC	n	n	21.3	n	n
CN1c2ccccc2C(C)(C)C12CC(c1ccc(S(=O)(=O)N3CCCCC3)cc1)=NO2 (stereo not drawn)	n	n	19	n	n
COc1ccc(C2CC(O)(c3ccccc3)Oc3cc(OC)ccc32)cc1 (stereo not drawn)	n	n	26	n	n
CC1(OC(=O)c2cccs2)C(=O)C=C2C=C3CCCN3C=C2C1=O (stereo not drawn)	n	n	41	n	n
COc1ccc(-c2cc(=O)oc3cc(OCC(=O)N(C)C)ccc23)cc1	37	n	n	n	n
SMILES	SKN-1 inh	MEKK2 WT-MEK5	NRP1-CendR mod	MEKK2mut PB1 HTS	MEKK3 PB1 HTS
CCCc1nc2ccc(Cl)cn2c1Cc1ccsc1	n	x	28	x	x
O=C(CSc1nc(O)c(C2CCCCC2)c(=O)[nH]1)Nc1ccccc1Cl	n	n	n	n	n
Cc1ccc(NC(=O)c2nc[nH]c2C(=O)N2CCC(C)CC2)cc1	n	n	n	n	n
CC1=C(C(=O)N(C(C)C)C(C)C)CC(CC(=O)NCCc2ccccn2)C(=O)N1Cc1ccc(F)cc1 (stereo not drawn)	n	x	n	x	x
COc1ccc(CC(=O)Nc2nnc(SCc3ccccc3)s2)cc1S(=O)(=O)N1CCOCC1	61	n	n	n	n
N#C/C(C(=O)c1ccccc1)=C1/SC=C(N)N1c1ccccc1	x	4.0[inhibitor]	x	n	2.0[inhibitor]
CCCNC(=O)C(Cc1ccccc1)NC(=O)c1ccc(C(C)(C)C)cc1 (stereo not drawn)	n	x	26	x	x
Cc1cc(NC(=O)CSc2nc(-c3cccs3)nc3ccccc23)no1	n	x	n	x	x
O=S(=O)(c1cccc(NC(=S)N2CCN(c3cccc(Cl)c3)CC2)c1)C(F)F	n	n	n	n	134.0
CSCCC(NS(=O)(=O)c1ccc2c(c1)OCCO2)C(=O)N(C)Cc1ccc(C)cc1 (stereo not drawn)	n	n	36.7	n	n
O=C(Oc1ccc(/C=N/NC(=O)c2ccccc2O)cc1)c1ccccc1	n	n	n	n	n
Cc1ccccc1-c1nnc(-c2ccccc2C)o1	46.4	n	n	n	n
CCOc1ccc(OCC(=O)OCC(=O)N2CCN(S(=O)(=O)c3ccc(C)cc3C)CC2)cc1	n	x	n	x	x
COc1ccc(NC(=O)NNC(=O)C(O)(c2ccccc2)c2ccccc2)cc1	n	n	28.2	n	n
CC1=Nc2ccccc2/C1=C/c1c(N)n2c(S(=O)(=O)C(C)C)nsc2nc1=O	n	n	n	n	n
CC1(C)CC(NCc2cccc([N+](=O)[O-])c2)CC(C)(C)N1	n	n	n	n	n
CCCNC(=O)c1cc(C2CCCN(C(=O)c3ccc(NC(C)=O)cc3)C2)on1 (stereo not drawn)	n	x	n	x	x
Cn1c(=O)c2[nH]c(COc3ccccc3)nc2n(C)c1=O	n	x	31.7	x	x
COc1cccc(N2CCN(c3ncnc4c3[nH]c3ccccc34)CC2C)c1 (stereo not drawn)	x	n	x	n	n
O=C(CSc1nc(N2CCOCC2)nc(N2CCOCC2)n1)Nc1ccccc1F	n	n	n	n	n
CCN(CC)CCN(C(=O)c1ccc(S(=O)(=O)N(CC)c2ccccc2)cc1)c1nc2c(OC)ccc(OC)c2s1	n	157	n	28	n
CC(C)c1ccc(-c2nc3ccccc3s2)cc1	46	-3.0	n	n	n
CC(C)CC(C(=O)NCc1ccccn1)N1C(=O)c2ccccc2C1=O (stereo not drawn)	42	n	n	n	n
CN(C)S(=O)(=O)c1ccc(N2CCCC2)c(C(=O)NCc2cccc(C(F)(F)F)c2)c1	47.1	n	n	n	n
Fc1ccc(NC(=S)Nc2cc(Cl)ccc2Cl)cc1	n	n	n	n	n
COc1ccc(C(NC(=O)C(C)(C)C)NC(=O)C(C)(C)C)cc1	n	n	20	n	n
CC(=O)N1CCc2cc(S(=O)(=O)N3CCCCC3C)ccc21 (stereo not drawn)	n	n	35	n	n
COc1ccccc1/C=C/CN1CCSCC1	n	n	30	n	n
COC1OC2COC(c3ccccc3)OC2C2OC(c3ccccc3)OC12 (stereo not drawn)	n	x	n	x	x

Source: PubChem (several laboratories)
